# Screening data: PubChem BioAssay, National Center for Advancing Translational Sciences (NCATS)
# Shiga inhibitor – blocks Shiga toxin action in Vero cells | Vero cells, Shiga toxin protein synthesis inhibition reporter | inhibition, % at 38.7 µM | actives 9.2% (n = 290,000); in the data active = inhibition mostly above about 28%, no sharp cut-off; inactive = mostly below about 43%; note: 0% is about no effect
# Pf growth 48h – P. falciparum growth inhibition at 48 hours (one generation); P. falciparum luciferase growth in erythrocytes, 48 h; Potency, µM (doses to about 28.7 µM), inactives show at the top dose activity change, negative = inhibition, usual class: inhibitors; actives 5.9% (n = 310,000); AID 504832; note: potency is the fitted concentration of half-maximal effect; % is set by controls: 0 for no effect and ±100 for the full control effect
#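 Parasite viability was followed by luminescence of a genomically integrated firefly luciferase. Cultures held 0.1% parasitemia at 2% hematocrit (final), incubated under 5% CO2 at 37 C.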
# CHX counter – counter-screen for Shiga toxin inhibitors: cycloheximide protein synthesis inhibition. cell reporter, cycloheximide protein synthesis inhibition counterscreen. max response, %. actives 12% (n = 300,000). AID 2314; in the data active = max response mostly above about 13%, no sharp cut-off; inactive = mostly below about 14%; note: read at 38.3 µM for the half of the compounds with a filed dose; 0% is about no effect
# FBPA Giardia inh – blocks Giardia fructose-bisphosphate aldolase activity. actives 0.71% (n = 290,000). A8B2U2. Potency, µM (highest dose often 59.6 µM), for the others: top-dose activity, negative = inhibition, usual class: inhibitors. purified Giardia FBPA; note: potency is the fitted concentration of half-maximal effect; % is set by controls: 0 for no effect and ±100 for the full control effect; nearly all actives have a fitted effect of over 55% in size
# Target sequence (A8B2U2 whole entry, looked up): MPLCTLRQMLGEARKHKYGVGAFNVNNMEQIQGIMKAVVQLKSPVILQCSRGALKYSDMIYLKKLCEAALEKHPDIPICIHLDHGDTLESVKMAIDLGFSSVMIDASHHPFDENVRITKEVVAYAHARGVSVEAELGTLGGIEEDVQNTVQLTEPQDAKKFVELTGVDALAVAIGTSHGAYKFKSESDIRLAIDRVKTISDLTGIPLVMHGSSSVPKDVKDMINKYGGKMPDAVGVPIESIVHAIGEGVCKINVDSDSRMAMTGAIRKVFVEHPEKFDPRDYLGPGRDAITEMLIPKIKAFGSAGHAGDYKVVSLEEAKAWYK
#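 40 nM FBPA preincubated 10 min at RT with compound (up to 57.5 uM final), then substrate plus GAPDH/TPI/NAD/arsenate coupling and diaphorase/resazurin added. Fluorescence read after 20 min at RT, 525/598 nm.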
# Pf growth 96h – P. falciparum growth inhibition at 96 hour, primary screen for plastid delayed-death inhibitors | P. falciparum luciferase reporter growth, 96 h | Potency, µM (series often up to 28.7 µM), for inactives: top-dose activity change, negative = inhibition, usual class: inhibitors | actives 6.9% (n = 320,000) | AID 504834; note: potency is the fitted concentration of half-maximal effect; % is set by controls: 0 for no effect and ±100 for the full control effect
#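 Infected RBCs, 2% Hct / 0.05% parasitemia final; luciferase-reporter P. falciparum; cpd 96 h, 37 C, 5% CO2; luciferase detection reagent; luminescence.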
# NS1 inh – blocks influenza NS1 protein function | Potency, µM (series often up to 46.1 µM), inactives show top-dose activity, positive = more growth | actives 0.4% (n = 270,000) | AID 2326; calls by dose curve; note: potency is the fitted concentration of half-maximal effect; actives are rising curves; nearly all actives have a fitted effect of over 50% in size
#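 Growth recovery, yeast-based: influenza A NS1 expressed in S. cerevisiae causes slow growth, and suppressors are detected by OD600. The parent strain without NS1 is used as positive control.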
# NS1 inh valid – influenza NS1 function inhibition validation; influenza NS1 function cell assay, 15-point titration; AID 492980; 1,400 tested, under 10 active; activity change, negative = inhibition, % at 32.9 µM; shares compounds with NS1 inh; calls by dose curve; note: 0% is about no effect
# * = called active by the depositor; ? = inconclusive; · = no result given. Compounds with a hit are over-represented: about 21% of the library has one in this group of screens. Unless noted, calls come from the whole dose curve; as a rule, active = well fitted curve in the direction sought with a large enough effect; inconclusive = small, poorly fitted or top-dose-only effect, or another doubt; inactive = no such curve, though single readings can be large; an effect the other way counts as inactive or inconclusive.
SMILES,Shiga inhibitor,Pf growth 48h,CHX counter,FBPA Giardia inh,Pf growth 96h,NS1 inh,NS1 inh valid
COc1ccccc1N1CCN(C(=O)C2CCCCN2S(=O)(=O)c2ccc(C)cc2)CC1 (stereo unspecified),10,?,-1,-4%,-19%,-5%,·
CC(=O)Nc1ccc(NC(=O)CC(C)n2ccnc2)cc1 (stereo unspecified),-8,29%,-5,-7%,0%,-3%,·
O=[N+]([O-])c1cc(Br)cc(C=Nc2ccc3c(c2)OCO3)c1O,26,-18%,3,-21%,17%,4%,·
COc1ccc(C2NC(C(=O)O)Cc3c2[nH]c2ccccc32)cc1OC (stereo unspecified),14,23%,4,18%,·,?,8
CCOC(=O)C1=C(CC)OC(N)=C(C#N)C1c1cccs1 (stereo unspecified),-11,-19%,5,-13%,·,2%,·
Cc1c(C(=O)OCC(=O)N2CC(C)OC(C)C2)oc2ccc(Br)cc12 (stereo unspecified),11,-8%,4,5%,-1%,0.45µM*,?
C/C=C\C=C/C(=O)Nc1cccc(C2=NOC3(C2)C[C@@H](C(N)=O)N(C(=O)c2ccccc2)C3)c1 (stereo partly specified),-5,51%,-3,-18%,?,1µM*,-11
CCOC(=O)CSc1nc2ccc(N3CCOCC3)cc2c(=O)n1Cc1ccccc1,51,·,18*,?,?,1µM*,5
Cc1ccc(S(=O)(=O)Nc2nc3ccccc3nc2Nc2cccc(S(=O)(=O)N3CCCC3)c2)cc1,-3,?,-3,0%,?,4%,·
CCn1c(C(=O)N2CCc3ccccc3C2)cc2oc3ccccc3c21,7,6%,6,-4%,211%,9%,·
CC(C)CC(C(=O)O)N1C(=O)C2C3CC(C2C1=O)C1C(c2ccccc2)c2sc(=O)[nH]c2SC31 (stereo unspecified),-10,14%,-1,9%,20%,?,36
O=C(NCCCNC(=O)c1ccc(-c2cc(Cl)ccc2Cl)o1)c1cnccn1,-3,-13%,-1,·,?,-25%,·
O=C(O)c1cc(N/N=C/c2ccc(N3CCOCC3)s2)ccc1Cl,64*,22%,45*,-25%,3%,11µM*,23
O=C(c1cc2ccccc2oc1=O)N(Cc1ccco1)C1CCS(=O)(=O)C1 (stereo unspecified),35,7%,29*,-6%,9%,8.9µM*,-16
CC(C)c1ccc(CCNC(=O)CCNS(=O)(=O)c2ccc(Br)cc2)cc1,·,-16%,·,·,?,·,·
Cc1ccc(S(=O)(=O)c2c(C(=O)c3ccccc3)cnc3cc4c(cc23)OCCO4)cc1,19,?,14,-3%,?,16µM*,8
Cc1nc(-c2ccc(Cl)cc2)sc1C1(C)CC(c2c(Cl)cccc2Cl)=NO1 (stereo unspecified),-2,82%,1,7%,53%,10µM*,18
CCC(=O)c1c(CC)c2n3c1CC[C@H]3CCC2,·,7%,·,·,44%,·,·
CN1CC[C@@]2(C)c3cc(O)ccc3N(C)C12 (stereo partly specified),·,·,·,2.8µM*,·,13µM*,1
Cc1ccc(-n2nc3c(c2NC(=O)/C=C\c2ccc4c(c2)OCO4)CSC3)c(C)c1,-21,?,-4,0%,13µM*,8.9µM*,3
COC(=O)c1cccc(C23CC4(C2)[C@H](CN(Cc2cccnc2)[C@@H]4c2ccccc2)C3c2ccc(C(F)(F)F)cc2)c1 (stereo partly specified),-2,2.3µM*,2,-2%,?,8.9µM*,2
COc1ccc(-c2ccnc3nc(-n4cccc4)nn23)cc1,-9,?,-2,16%,?,?,·
CCCCNC(=O)CS(=O)Cc1nc(-c2cccs2)oc1C (stereo unspecified),-22,·,-7,-5%,8.3µM*,11µM*,5
CCOC(=O)C1CCN(C(=O)CN(Cc2ccccc2)S(C)(=O)=O)CC1,-16,1%,-1,2%,·,14µM*,11
CSc1ccc(C(c2c(C)[nH][nH]c2=O)c2c(C)[nH][nH]c2=O)cc1,-4,-22%,-1,-20%,?,3.2µM*,?
SMILES,Shiga inhibitor,Pf growth 48h,CHX counter,FBPA Giardia inh,Pf growth 96h,NS1 inh,NS1 inh valid
COc1ccc(C=C2c3ccccc3C(=O)c3ccccc32)cc1O,-6,·,1,-16%,·,·,·
CCCn1nnc2ccccc2c1=O,-7,37%,7,5%,27%,1%,·
CN(Cc1ccco1)c1ccnc(-c2ccccc2C(F)(F)F)n1,·,·,·,-6%,·,·,·
CC1CCCC(C)N1C(=O)COC(=O)CCC1CCCC1 (stereo unspecified),-1,?,-4,·,-22%,-2%,·
COc1ccc(OC)c(CNC(=O)C2CCC(=O)N(CCCN3CCCC3=O)C2)c1 (stereo unspecified),-5,-2%,0,·,9%,3%,·
COc1ccc2c(c1)CCC/C2=N\Nc1nc(C(=O)NN)cs1,76*,10µM*,46*,-12%,?,8.9µM*,1
CN(Cc1cccc(F)c1)C(=O)c1ccc(S(=O)(=O)C(F)F)cc1,10,10%,0,-6%,-19%,2.8µM*,0
Nc1nc(-c2ccco2)nn1C(=O)CCc1ccccc1,-5,10%,7,-8%,5%,-4%,·
Cc1ccc2nc(-c3ccc(NS(=O)(=O)c4c(C)n(C)c(=O)n(C)c4=O)cc3)sc2c1,121*,274%,67*,-6%,231%,7.9µM*,4
c1nc(NC2CCCCCC2)c2[nH]cnc2n1,5,?,15,-12%,?,10µM*,-24
COCC(=O)Nc1ccc2nc3n(c(=O)c2c1)CCCCC3,13,16%,12*,-8%,-10%,?,-5
O=C1/C(=C/c2cccnc2)Oc2cc(OS(=O)(=O)c3ccc(Cl)cc3)ccc21,10,·,14,2%,-28%,3.5µM*,31
O=[N+]([O-])c1ccc(N2CCN(S(=O)(=O)c3ccccc3[N+](=O)[O-])CC2)cc1NCc1cccnc1,1,8.3µM*,-1,-2%,10µM*,14µM*,31
Cn1cccc1C(=O)N1CCC2(CCCN(c3ccccn3)C2)CC1,·,·,·,0%,·,·,·
Cc1[nH]c2ccccc2c1C(=O)C(=O)NCC1CCCO1 (stereo unspecified),-13,-29%,7,5%,24%,·,·
